Assay outcomes from PubChem BioAssay.
PNC inhibitor = perinucleolar compartment assembly inhibition. activity change (PNC), negative = inhibition, % at 10 µM. hit rate 3.1% among 140,000. PC3M PTB-GFP, PNC prevalence imaging, 16 h; active compounds read low. AID 2417;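 active = readout at or below -70, meaning at least 70% loss of cells showing the perinucleolar compartment, a nuclear body marking cancer cells; inconclusive = readout between -30 and a set limit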;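 also: plate controls were DMSO wells for no effect and camptothecin positive control wells for full effect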
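Compounds are pinned in duplicate onto adhered PC3M cells stably expressing GFP-tagged PTB and incubated 16 h at 37 C. Cells are then fixed, nuclei stained with Hoechst, and PNC-positive cells counted.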
HPGD inh = blocks human HPGD enzyme activity. purified HPGD, NADH fluorescence kinetic, PGE2 substrate. hit rate 4.3% among 150,000. P15428. Potency, µM, without a hit: at the top dose activity change, negative = inhibition, hits mostly inhibitors; also: potency is read from the fitted curve at half-maximal effect
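NADH formation kinetics: reaction with 30 uM PGE2 and 1 mM NAD+ (final), 20 nM enzyme, Tris-HCl pH 8 with Tween 20, after 15 min compound preincubation at room temperature. Fluorescence change, last versus first of five reads.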
ALDH1A1 inh = inhibitors of human aldehyde dehydrogenase 1A1 | P00352 | Purified ALDH1A1, NADH fluorescence, propionaldehyde substrate | Potency, µM (top dose mostly 75.3 µM), inactives show at the highest dose activity, negative = inhibition, actives largely listed as inhibitors | hit rate 7.3% among 220,000 | AID 1030;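 also: potency is read from the fitted curve at half-maximal effect; plate controls were no enzyme wells and a reference inhibitor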
Target sequence (P00352 whole entry, looked up): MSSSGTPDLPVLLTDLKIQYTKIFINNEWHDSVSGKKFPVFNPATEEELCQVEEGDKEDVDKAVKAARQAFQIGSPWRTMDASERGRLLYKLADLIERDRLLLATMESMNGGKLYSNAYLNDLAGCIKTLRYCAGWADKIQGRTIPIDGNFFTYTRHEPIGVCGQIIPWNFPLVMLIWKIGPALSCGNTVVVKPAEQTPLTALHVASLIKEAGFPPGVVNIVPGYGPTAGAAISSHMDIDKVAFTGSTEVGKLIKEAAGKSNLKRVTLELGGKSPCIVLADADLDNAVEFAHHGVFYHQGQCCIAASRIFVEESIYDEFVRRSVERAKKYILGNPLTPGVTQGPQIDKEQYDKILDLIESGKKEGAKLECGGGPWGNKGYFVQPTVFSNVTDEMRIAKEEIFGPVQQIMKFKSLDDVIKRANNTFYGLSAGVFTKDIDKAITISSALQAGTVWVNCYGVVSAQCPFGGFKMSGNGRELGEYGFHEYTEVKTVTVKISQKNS
* hit, by the source's call; ? = inconclusive; / = no result given; [ ] = remark or other dose. A selection: hits, their analogues and other compounds. The true share with any hit is near 11%. Unless noted, calls follow the shape of the dose curve; as a rule, active = well fitted inhibition curve with a large enough effect (not every such curve was filed as active); inconclusive = small, poorly fitted or top-dose-only effect, or another doubt; inactive = no such curve, though single readings can be large or run the other way. Unless noted, % is scaled to controls: 0 for no effect and ±100 for the full control effect.

SMILES	PNC inhibitor	HPGD inh	ALDH1A1 inh
O=C(O)C1CC=CCC1C(=O)Nc1cccc(F)c1 (stereo not drawn)	-6	-21%	28µM*
CC(=O)OCC(=O)[C@@]12OC3(CCCC3)OC1CC1C3CCC4=CC(=O)C=C[C@@]4(C)[C@]3(F)C(O)C[C@]12C (stereo partly drawn)	/	-7%	-3%
Cc1nc([N+](=O)[O-])c(C(=O)OCc2ccc(C#N)cc2)n1C	/	/	2%
Cc1ccc(S(=O)(=O)NCCCCCC(N)=O)cc1	-17	-1%	-8%
C=CCSC1=Nc2sccc2C2=NC(=O)CN12	80	-9%	14µM*
CCOC(=O)N1CCN(S(=O)(=O)c2cccs2)CC1	47	-13%	-2%
O=S(=O)(CC12C3C4C5C1C2C(Br)(C43)C51OCCO1)c1ccccc1 (stereo not drawn)	5	-6%	11µM*
O=C1/C(=C/c2cccnc2)SC(=S)N1Cc1ccco1	/	-14%	2.2µM*
CCOc1cc(NC(=S)NCC2CCCO2)c(OCC)cc1NC(=O)c1cccc(F)c1 (stereo not drawn)	/	/	-13%
O=C(Nc1cccc(Cl)c1)c1ccc2c(=O)n3c(nc2c1)CCCCC3	18	-20%	?
CCOC(=O)c1ccccc1-c1cn2cc(Cl)ccc2n1	/	/	10%
CCOC(=O)c1ccc(NC(=S)N(CCN2CCCCCC2)Cc2cccs2)cc1	/	/	4%
Cc1ccc(-c2nnc(SCC(=O)N3CCOCC3)nc2-c2ccc(C)cc2)cc1	-29	18µM*	?
O=c1oc2c(O)c(O)cc3c(=O)oc4c(O)c(O)cc1c4c23	?	0.89µM*	-7%
COc1cccc(-c2nc(C(N)=O)c3[nH]c(=O)n(-c4cccc(Cl)c4)c3n2)c1OC	-4	-12%	6%
CCO/N=C(/c1nonc1N)N1CCN(c2ccc([N+](=O)[O-])cc2)CC1	-13	-14%	11µM*
CC(=O)c1cccc(NC(=O)COc2cc3oc(=O)c(CC(C)O)c(C)c3cc2Cl)c1 (stereo not drawn)	-9	?	?
CC(C)(C)C(=O)N1CCC(O)(CS(=O)(=O)c2ccc(Cl)c(Cl)c2)CC1	/	/	0%
CCOc1nc(S(=O)(=O)c2ccc(C)cc2)c(Cl)s1	-10	-9%	7%
CCc1n[nH]c(=S)n1/N=C/c1ccccc1OCc1ccc(Cl)cc1	/	/	7%
O=C(NC1CCS(=O)(=O)C1)c1sc2ccccc2c1Cl (stereo not drawn)	/	/	3%
COC(=O)[C@@]1(Cc2ccccc2)[C@H]2c3cc(C(=O)N4CCCC4)n(CC4CC4)c3C[C@H]2CN1C(=O)c1ccccc1	/	-10%	-2%
Cc1noc(C)c1-c1nc(NCCN2CCOCC2)c2ccccc2n1	/	/	-8%
Cc1cc(O)c(C(C)C)cc1NS(=O)(=O)c1ccccc1	?	-8%	14µM*
O=C(NCCO)C(=O)NCC1OCCCN1S(=O)(=O)c1cccs1 (stereo not drawn)	-80*	-4%	18µM*
SMILES	PNC inhibitor	HPGD inh	ALDH1A1 inh
COc1cccc(C2(O)CCN(C(=O)Cc3cccnc3)CC2)c1	?	-6%	?
O=C(c1cc2ccccc2o1)N1CCC(N2CCC(C(=O)N3CCCC3)CC2)CC1	/	/	-4%
CO/N=C(\C(=O)N[C@@H]1C(=O)N2C(C(=O)O)=C(CSc3nc(=O)c(O)nn3C)CSC12)c1csc(N)n1 (stereo partly drawn)	/	-20%	?
Nn1c(-c2ccco2)n[nH]c1=S	-24	-20%	-11%
COc1ccccc1NS(=O)(=O)c1ccc(Cl)c(NC(=S)NC(=O)C2CCCC2)c1	?	-8%	?
Cc1cn(-c2ccc(Br)cc2)[nH]c1=O	?	25µM*	4%
CC1CCC2=NN(C(=O)c3ccco3)C(O)(C(F)(F)F)C2C1 (stereo not drawn)	/	/	-14%
CNC(=S)SCCOc1ccccc1C	-17	?	1%
CCCCn1nnnc1SCC(=O)Nc1ccc(N(C)C)cc1	-3	-8%	25µM*
CCOC(=O)c1c(N)sc2c1CCC(CC)C2 (stereo not drawn)	36	?	?
Cc1ccc2nc3sc(C(=O)N4CCCc5ccccc54)c(N)c3cc2c1	22	-13%	-4%
CS(=O)Cc1cc(Sc2ccccc2)nc(-c2ccncc2)n1 (stereo not drawn)	/	/	8.9µM*
O=C(Oc1ccc(-c2cnc3ccccc3n2)cc1)c1cc([N+](=O)[O-])ccc1Cl	-7	-15%	0.22µM*
O=C(Nc1cccc2cccnc12)c1cccnc1	-85*	-8%	-5%
Nc1c2c3c(sc2nc(=O)n1N)CCCC3	/	/	-5%
O=C(Nc1nc2ccc(Cl)cc2s1)[C@@H]1CCCN1C(=O)c1cccs1	-15	?	25µM*
CCn1c(C)nc2cc(C(=O)NNC(=S)Nc3ccccc3)ccc21	/	/	2%
CCOC(=O)c1cc(-c2ccc(OC(F)F)cc2)nc2c1c(=O)[nH]c(=O)n2C	-84*	?	-3%
COC[C@@H](O)[C@@H](OC)[C@H](OC)[C@H](Cc1c(OC)cc(OC)cc1OC)OC	/	-6%	-3%
Cc1ccc(Nc2nnc(SCC(=O)Nc3cc(C(=O)O)ccc3C)s2)c(C)c1	/	/	5%
O=C(Nc1cccc(Cl)c1)Nc1nnc(CC2=CCCCC2)s1	-23	-6%	6%
CN1C(=O)NC(c2ccccc2)(C(F)(F)F)S/C1=C(/C#N)c1nnc(N2CCOCC2)n1-c1ccccc1 (stereo not drawn)	2	-1%	-7%
COc1cc(NC(=O)COC(=O)Cc2ccc(-c3ccccc3)cc2)cc(OC)c1	-102*	-22%	?
COc1cc(C/C=C/c2ccccc2)c(OC)cc1O	/	-7%	?
Cc1cccc(N(CC(=O)NCc2ccc3c(c2)OCO3)C(=O)CCC(=O)Nc2ccccn2)c1	1	5%	-11%
SMILES	PNC inhibitor	HPGD inh	ALDH1A1 inh
Cc1ccc2cc(C#N)c(SCC(=O)N3CCCc4ccccc43)nc2c1C	7	-10%	5%
CCN(CC)c1ccc(/C=N/N2CCOCC2)cc1	12	-18%	22µM*
CC(C)(C)Nc1oc(-c2ccccc2)nc1-c1ccccc1	/	-8%	-2%
Cc1nc(N2CCOCC2)nc(N2CCCCC2)c1[N+](=O)[O-]	?	-2%	16µM*
Cc1ccc(C(C)NC(=O)C2CCCO2)cc1C (stereo not drawn)	?	16µM*	-3%
CC1=C/C(=N\NC(=O)c2ccccc2)CC1	59	-13%	17%
CN1C(=O)c2ccc(NC(=O)c3ccc(N4CCCCC4)c([N+](=O)[O-])c3)cc2C1=O	-8	?	?
CC(=O)Nc1ccc(S(=O)(=O)N(C)CC(=O)OCC(=O)c2cc(C)n(-c3ccc4c(c3)OCO4)c2C)cc1	3	-16%	?
COc1ccc(NC(=S)NNS(=O)(=O)c2ccc3ccccc3c2)c(OC)c1	/	/	22µM*
NC(=O)c1ccsc1NC(=O)c1coc2ccccc2c1=O	/	/	-4%
